High-throughput results from PubChem BioAssay.
DUSP3 inh: VHR1 (DUSP3) phosphatase inhibition; P51452; inhibition, % at 20 µM; AID 1992; actives 0.7% (n = 50,000); recombinant VHR phosphatase, colorimetric substrate read-out; in the data active = inhibition above about 60%
Target sequence (P51452 whole entry, looked up): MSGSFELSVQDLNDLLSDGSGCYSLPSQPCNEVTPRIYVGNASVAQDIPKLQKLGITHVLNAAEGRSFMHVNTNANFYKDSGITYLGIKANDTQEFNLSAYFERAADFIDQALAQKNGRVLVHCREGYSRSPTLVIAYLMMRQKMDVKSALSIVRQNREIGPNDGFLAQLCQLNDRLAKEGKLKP
A number is an active result; i = inactive. The full list was thinned out, with hits kept by preference.

SMILES	DUSP3 inh
O=C1NN(c2ccccc2)C(=O)/C1=C/c1cccn1-c1ccc([N+](=O)[O-])cc1	i
Cn1cccc1/C=C1/C(=O)NC(=S)N(c2cccc(Cl)c2)C1=O	75
CCc1ccc(-n2c(C)cc(/C=C3/NC(=S)NC3=O)c2C)cc1	i
O=C1NC(=S)N(c2cccc(Br)c2)C(=O)/C1=C/C=C/c1ccccc1	69
CN1C(=O)/C(=C\c2ccc(-c3ccc(F)c(Cl)c3)o2)SC1=S	i
C=CCN1C(=O)/C(=C\c2ccc(Br)cc2)C(=O)NC1=S	i
COc1ccc(Cl)cc1NC(=O)c1cc(-c2ccccc2Cl)nc2ccccc12	i
Cc1ccc(C(=O)Nc2sc3c(c2C(=O)N2CCC(C(N)=O)CC2)CCCC3)cc1	i
CCOC(=O)C1=NNC(C(=O)c2ccccc2)C1c1ccccc1 (centres undefined)	i
Cc1ccc(N2CCN(C(=S)c3ccc(-c4cccc([N+](=O)[O-])c4)o3)CC2)cc1	91
O=c1nc(/C=C/c2ccc(Cl)cc2)cc(C(F)(F)F)[nH]1	i
CCCCOC(=O)c1ccc(NC(=O)c2ccc(OC)c([N+](=O)[O-])c2)cc1	i
CCOc1cccc(C(=O)Nc2scc(-c3ccc(F)cc3)c2C(=O)OC)c1	i
O=C1NC(=S)N(c2cccc(Cl)c2)C(=O)/C1=C\c1ccc(N2CCCC2)cc1	i
CCCCCCCCc1nnc(NC(C)=O)s1	i
Cc1ccc(N2C(=O)CC(N3CCC(C(N)=O)CC3)C2=O)c(Br)c1 (centres undefined)	i
O=c1/c(=C/c2ccc([N+](=O)[O-])cc2)c2cccc3cccc1c32	i
O=C(Cc1ccc(Br)cc1)Nc1nc2ccccc2s1	i
COc1ccccc1NC(=O)C1C2C3CCC(C3)C12 (centres undefined)	i
NC(=O)c1c(-c2ccc(Cl)cc2)csc1N	67
CCOc1ccccc1NC(=O)c1c(N)sc2c1CCCCC2	75
CCOc1cc(/C=N/n2cnnc2)ccc1OS(=O)(=O)c1ccccc1	i
O=C(c1c(Cl)cccc1Cl)N1CCN(c2ccc(Cl)cc2)CC1	i
O=C1C2C(c3ccc([N+](=O)[O-])cc3)OC3(C(=O)c4ccccc4C3=O)C2C(=O)N1c1ccc(Cl)cc1 (centres undefined)	i
Cc1cc(/C=N\Nc2ccc([N+](=O)[O-])cn2)c(C)n1-c1ccccc1F	i
SMILES	DUSP3 inh
Cc1ccc(NCC(=O)N/N=C\c2ccc(OC(=O)c3ccccc3)cc2)cc1	i
CCOC(=O)c1c(-c2ccc(-c3ccccc3)cc2)csc1N	i
CN(C)c1ccc(CNC(=O)C(O)(c2ccccc2)c2ccccc2)cc1	i
O=c1c2cc3c(=O)n(-c4ccc(S)cc4)c(=O)c3cc2c(=O)n1-c1ccc(S)cc1	i
CCOc1cc(/C=N/n2cnnc2)cc(Cl)c1OCCOc1cc(C)ccc1C(C)C	110
COc1ccccc1CCNCc1ccc(Cl)cc1	i
c1ccc2nc(NCc3ccncc3)ccc2c1	i
CCOc1cccc(/C=C2/SC(=S)NC2=O)c1O	i
COC(=O)c1c(NC(=O)CN2C(=O)c3ccccc3C2=O)sc2c1C(C(=O)OC)CC2 (centres undefined)	i
COC(=O)CN1C(=O)/C(=C\c2ccc(C)cc2)SC1=S	i
COC(=O)C1=C(C)N(C)C(C)=C(C(=O)OC)C1c1cc(Br)c(OC)c(OC)c1	116
O=C(Nc1ccc(F)cc1)Nc1cccc2cccnc12	i
CCN(CC)C(=O)c1sc(NC(=O)COc2ccc3ccccc3c2)c(C(=O)OC(C)C)c1C	i
Cc1ccc(S(=O)(=O)Nc2cc([N+](=O)[O-])ccc2Cl)cc1	i
O=C1NC(=O)/C(=C\c2cc([N+](=O)[O-])ccc2Cl)S1	i
COc1cc(OC)c(OC)cc1CN1CCN(C(=O)c2ccccc2)CC1	i
C=CCN1C(=O)NC(=O)C(=Cc2cccn2C)C1=O	i
O=C(O)CCCN1C(=O)/C(=C/C=C/c2ccccc2)SC1=S	i
O=C1NC(=S)N(c2ccccc2)C(=O)/C1=C/c1ccco1	67
O=C(COc1ccc2ccccc2c1)N1CCN(S(=O)(=O)c2ccccc2)CC1	i
COc1ccccc1/C=C(/NC(=O)c1ccccc1)c1nc2ccccc2o1	i
COc1cccc(N(CC(=O)Nc2ccc(C)cc2)S(=O)(=O)c2ccccc2)c1	i
CCc1ccc(-n2c(C)cc(/C=N/NC(=O)c3ccncc3)c2C)cc1	87
CCSc1nnc(NC(=O)CCCOc2ccc(Cl)cc2Cl)s1	i
CCCN1CCC(=NNC(=O)c2ccccc2O)CC1	i
SMILES	DUSP3 inh
COc1ccc2c(c1)/C(=C1/SC(C(C)=O)=C(c3ccccc3)S1)C(=S)C(C)(C)N2	i
COc1cccc(-c2cc(C(=O)Nc3nn[nH]n3)c3ccccc3n2)c1	i
CN(C)c1ccc(/C=C/C=N/N=c2\sc3ccccc3n2C)cc1	i
CC(Oc1ccc2oc(-c3ccccc3)c(C(=O)O)c2c1)C(=O)O (centres undefined)	81
Cc1cccc(NC(=O)C(C)Oc2ccccc2)c1C (centres undefined)	i
O=C1NC(=O)N(c2ccccc2)C(=O)/C1=C\c1ccc(-c2cccc(C(=O)O)c2)o1	i
O=C(c1ccc(F)cc1)N1CCN(Cc2ccc3c(c2)OCO3)CC1	i
O=C(O)C12C3CCCC1C32c1ccccc1 (centres undefined)	i
O=C(O)C1C(C(=O)Nc2ccccc2)C2C=CC1C21CC1 (centres undefined)	i
CCCCCCOc1ccc(N2C(=O)CC(N(C)Cc3ccccc3)C2=O)cc1 (centres undefined)	i
O=C1c2ccccc2/C(=N/N=C/C=C/c2ccco2)C1C(=O)C(c1ccccc1)c1ccccc1 (centres undefined)	88.3
CC1(C)CC(OC(=O)/C=C\C(=O)OC2CC(C)(C)NC(C)(C)C2)CC(C)(C)N1	i
O=C1NC(=S)N(c2ccc(Cl)c(Cl)c2)C(=O)/C1=C/c1cccs1	i
N#C/C(=C\c1ccc(-c2cccc(C(F)(F)F)c2)o1)C(N)=O	i
COc1cc(C=O)ccc1OCc1c(C)no[n+]1[O-]	i
COc1ccc(/C=C2\SC(=S)N(CCC(=O)OC3CCCCC3)C2=O)cc1	i
COc1cccc(C2NC(=S)NC(C)=C2C(=O)Nc2ccccc2)c1 (centres undefined)	i
CN1C(=O)/C(=C\c2cc(Cl)ccc2OCc2ccc(F)cc2)SC1=S	i
CCN1C(=O)/C(=C\c2cc(Cl)ccc2OCc2ccccc2)SC1=S	105
O=C(Oc1ccc(-n2cnnn2)cc1)N1CCOCC1	113
COc1ccc(/C=N/N=c2\sc3ccccc3n2C)c(OC)c1	98
CCOC(=O)c1c(-c2ccc(C(C)C)cc2)csc1N	i
COc1ccc(C2CC(=O)C3=C(C2)Nc2ccccc2NC3c2ccc(-c3ccccc3)cc2)cc1OC (centres undefined)	i
O=C1NN(c2ccc(F)cc2)C(=O)/C1=C\c1ccc(-c2cccc(C(=O)O)c2)o1	i
Cc1ccc(-c2csc(NC(=O)c3ccc(C)c(C)c3)n2)cc1	i
SMILES	DUSP3 inh
O=c1nc(/C=C/c2ccc(N3CCCC3)cc2)cc(C(F)(F)F)[nH]1	108
Cc1cc(NS(=O)(=O)c2ccc(NC(=O)c3cc(Cl)cc(Cl)c3)cc2)no1	i
CCOC(=O)c1sc(N/N=C/c2cccc(O)c2)nc1C	97
Cc1ccccc1CNC(=O)CSc1ccc(Cl)cc1	i
COc1ccc2c(c1)C1C=CCC1C(C(=O)O)N2 (centres undefined)	i
CCOC(=O)c1sc(NC(=O)c2ccccc2C)nc1C	i
